Reference: PubChem BioAssay (NCATS)
Values joined by “and” are separate entries in the source; they are usually repeats but may differ in a detail not shown here. Identical values can stand only once. Records with an inconclusive call do not appear. A number with no mark means an inactive call. Active and inactive are the calls of the source. The call rests on the fitted dose curve; in most records, active means well fitted cell-killing curve with a large enough effect; inconclusive means small, poorly fitted or top-dose-only effect; inactive means flat fitted curve, though single readings scatter. Where a SMILES comes first, the peptide text is derived from it. Bridges are numbered along the chain shown (N, C = ends). [ ]: non-standard residue; d: D form. hArg = N=C(N)NCCCC[C@H](N)C(=O)O; Mpa = O=C(O)CCS

Experiments:
[1] = Cellular viability qHTS for adrenocortical cancer (ACC) cell line SW-13 (AID 1963989); settings: SW-13 ACC cells viability, CellTiter-Glo, 48 h; activity (max response): active compounds read low; further: nearly all actives have a fitted effect of over 65% in size;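 on activity (max response): cells grown in serum-free medium with ITS supplement; on the % scale 0 is the no-effect control and ±100 the full control effect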
How it was run: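 Luminescent ATP read-out (CellTiter-Glo, 20 min at room temperature) measured metabolically competent SW-13 cells after 48 h compound treatment. Final concentrations spanned up to 46 uM; bortezomib served as positive control.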

[2] = Cellular viability qHTS for adrenocortical cancer (ACC) cell line NCI-H295R (AID 1963990); settings: CellTiter-Glo ATP luminescence, 48 h; series mostly up to 46.1 µM; further: nearly all actives have a fitted effect of over 60% in size
How it was run: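 IC50 and maximal efficacy derive from four-parameter logistic modelling of titration curves, with reads scaled between DMSO-only wells (0%) and doxorubicin hydrochloride (100% inhibition). Compounds spanned up to 46 uM over 48 h.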
Potency means the concentration at half of the fitted maximal effect.

| SMILES | activity (max response) [1] [%] | Potency [2] | Potency [1] |
| --- | --- | --- | --- |
| CC(=O)Oc1ccc(C(c2ccc(OC(C)=O)cc2)c2ccccn2)cc1 | -17.9 | inactive |  |
| CO[C@H]1C=CO[C@@]2(C)Oc3c(C)c(O)c4c(O)c(c(/C=N/N5CCN(C)CC5)c(O)c4c3C2=O)NC(=O)/C(C)=C\C=C[C@H](C)[C@H](O)[C@@H](C)[C@@H](O)[C@@H](C)[C@H](OC(C)=O)[C@@H]1C | -17.1 | inactive |  |
| COc1cc(O)c(C(=O)c2ccccc2)cc1S(=O)(=O)O | 9.22 | inactive |  |
| Cc1[nH]cnc1CN1CCc2c(c3ccccc3n2C)C1=O | 6.95 | inactive |  |
| C/C(=C\C(=O)Nc1ccccc1C(=O)O)c1ccc2ccccc2c1 |  | 28.2 µM (active) | 12.6 µM (active) |
| COc1ccc(-c2cnc3c(-c4cccc5ncccc45)cnn3c2)cc1 | 5.61 | inactive |  |
| CS(=O)(=O)c1ccc(-c2cnc(NCc3ccco3)n3cnnc23)cc1 | -12 | inactive |  |
| CCCN1C[C@H](CSC)C[C@@H]2c3cccc4[nH]cc(c34)C[C@H]21 | -4.04 | inactive |  |
| CCc1ccc(/C=C2/SC(=S)NC2=O)cc1 |  | 17.8 µM (active) | 25.1 µM (active) |
| COc1cc2c3c(n(CCCNCCO)c(=O)c2cc1OC)-c1cc2c(cc1C3=O)OCO2 |  | 2.82 µM (active) | 0.447 µM (active) |
| Cn1c(=O)c(Oc2ccc(F)cc2F)cc2cnc(NC3CCOCC3)nc21 | -3.03 | inactive |  |
| OC1CCC(Oc2cccc3cnc(Nc4ccc5nc[nH]c5c4)nc23)CC1 (configuration not stated) |  | 2.51 µM (active) | 7.94 µM (active) |
| CCN(CC)CCNC(=O)c1cc(Br)c(N)cc1OC | -8.12 | inactive |  |
| CCS(=O)(=O)N1CCC(C(C)n2c(C)c(C(=O)NCc3c(OC)cc(C)[nH]c3=O)c3ccccc32)CC1 (configuration not stated) | -8.74 | inactive |  |
| CCc1oc2ccccc2c1C(=O)c1cc(Br)c(O)c(Br)c1 |  | 7.31 µM (active) | 7.31 µM (active) |
| CC(=O)Oc1cccc2c1C(=O)c1c(OC(C)=O)cc(C(=O)O)cc1C2=O | -7.7 | inactive |  |

| SMILES | activity (max response) [1] [%] | Potency [2] | Potency [1] |
| --- | --- | --- | --- |
| c1ccc2c(c1)CCCC2C1=NCCN1 (configuration not stated) | 5.7 | inactive |  |
| Nc1cc(C(F)(F)F)c(-c2nc(N3CCOCC3)nc(N3CCOCC3)n2)cn1 |  | 2 µM (active) | 11.2 µM (active) |
| CC(=O)OCC(=O)[C@@]1(O)CC[C@H]2[C@@H]3CCC4=CC(=O)C=C[C@]4(C)[C@@]3(F)[C@@H](O)C[C@@]21C | 2.62 | inactive |  |
| COc1ccc(C(=O)N2CCN(C(=O)/C=C/c3ccc(Br)cc3)CC2)cc1 | -12.8 | inactive |  |
| CC(=O)SCC(CC(=O)c1ccc(C)cc1)C(=O)O (configuration not stated) | 11.5 | inactive |  |
| CC(C)(CO)n1cc(C(=O)c2cncc(NC(=O)Cc3ccc(Cl)cn3)c2)c2cnc(N)nc21 | -13.5 | inactive |  |
| CCCCCCCCCCC[C@@H](C[C@@H]1OC(=O)[C@H]1CCCCCC)OC(=O)[C@H](CC(C)C)NC=O | 4.97 | inactive |  |
| NC(=O)[C@@H]1CSSCCC(=O)N[C@@H](CCCCN=C(N)N)C(=O)NCC(=O)N[C@@H](CC(=O)O)C(=O)N[C@@H](Cc2c[nH]c3ccccc23)C(=O)N2CCC[C@H]2C(=O)N1 ([Mpa][hArg]GDWPC-NH2; disulfide 1-7) | 17.5 | inactive |  |
| O=C(Nc1ccc2c(c1)CCN(Cc1ncn[nH]1)C2)c1ccccc1-c1ccc(C(F)(F)F)cc1 | -15.2 | inactive |  |
| CCOc1cc(/C=C2/C(=O)N(c3ccccc3)N=C2C)cc(Cl)c1OCC(=O)OC | -5.72 | inactive |  |
| CCN(CC)CCNC(=O)c1c(C)[nH]c(/C=C2\C(=O)Nc3ccc(F)cc32)c1C |  | 13 µM (active) and 15.8 µM (active) | 18.4 µM (active) |
| CC(=O)N1CCN(c2ccc(NC(=O)Cc3cnc(-c4ccnc(F)c4)c(C)c3)nc2)CC1 | 4.66 | inactive |  |
| Cc1c(CN2CCN(C(=O)[C@H](C)O)CC2)sc2c(N3CCOCC3)nc(-c3cnc(N)nc3)nc12 |  | 0.398 µM (active) | 0.631 µM (active) |
| CN1C(=O)N(c2cc(Cl)cc(Cl)c2)C(=O)[C@]12CN(Cc1cc(C(=O)O)cs1)C[C@H]2c1ccc(C#N)cc1 | -17 | inactive |  |
| CCN(CC)CCNC(=O)COc1ccc(OC)cc1 | -8.99 | inactive |  |
